# Values joined by “and” are separate entries in the source; they are usually repeats but may differ in a detail not shown here. Identical values can stand only once. Records with an inconclusive call do not appear. A call without a number means that no potency is given here. Some compounds were tested as several samples or in several runs, with calls that do not always agree. Active and inactive are the calls of the source. Unless noted, calls follow the shape of the dose curve; as a rule, active = well fitted curve in the direction sought with a large enough effect; inconclusive = small, poorly fitted or top-dose-only effect, or another doubt; inactive = no such curve, though single readings can be large; an effect the other way counts as inactive or inconclusive.
# Experiments:
# [1] = Primary qHTS for small molecule stabilizers of the endoplasmic reticulum resident proteome: Secreted ER Calcium Modulated Protein (SERCaMP) assay (AID 1508630); also: potency is read from the fitted curve at half-maximal effect
# Summary of the method: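 The SH-SY5Y reporter protocol was run at 3 concentrations up to 38.3 uM (primary) or 11 concentrations (follow-up): 16 h compound, 100 nM thapsigargin for 4 h, then extracellular luciferase luminescence.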
# Papain (Carica papaya) = Papain (Carica papaya) (UniProt P00784); experiment: Primary qHTS assay for inhibitors of the protease papain (AID 1645873);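 also: papain turnover of Z-FR-AMC read as the AMC fluorescence gain over 10 min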; also: potency is read from the fitted curve at half-maximal effect
# [2] = Primary qHTS for inhibitors of nuclear receptor binding SET domain protein 2 (NSD2) in an isogenic RCH-ACV NSD2 p.E1099K mutant (9B) (AID 1645876); also: nearly all actives have a fitted effect of over 70% in size; also: potency is read from the fitted curve at half-maximal effect
# [3] = Primary qHTS for inhibitors of nuclear receptor binding SET domain protein 2 (NSD2) in an RCH-ACV wild type WT cells (2C) (AID 1645877); also: nearly all actives have a fitted effect of over 70% in size; also: potency is read from the fitted curve at half-maximal effect
# [4] = molecular target: Cytochrome P450 2D6 (Homo sapiens) (UniProt P10635); experiment: Cytochrome P450 family 2 subfamily D member 6 (CYP2D6) small molecule antagonists: luciferase biochemical (cell-free) qHTS assay (AID 1645840; active = well fitted curve in the direction sought with a large enough effect in the repeat runs; an effect the other way counts as inactive or inconclusive; also: nearly all actives have a fitted effect of over 55% in size; also: potency is read from the fitted curve at half-maximal effect)
# Summary of the method: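 P450-Glo CYP2D6 system: proluciferin substrate converted by enzyme to luciferin, read by luminescence proportional to activity. Enzyme-substrate mix with compound 10 min at room temperature, then NADPH regeneration 1 h before detection reagent.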
# [5] = molecular target: Cytochrome P450 2C9 (Homo sapiens) (UniProt P11712); experiment: Cytochrome P450 family 2 subfamily C member 9 (CYP2C9) small molecule antagonists: luciferase biochemical (cell-free) qHTS assay (AID 1645842; active = well fitted curve in the direction sought with a large enough effect in the repeat runs; an effect the other way counts as inactive or inconclusive; also: nearly all actives have a fitted effect of over 55% in size; also: potency is read from the fitted curve at half-maximal effect)
# Summary of the method: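 P450-Glo CYP2C9 system: proluciferin substrate with enzyme in mix containing 0.4% BSA, 10 min at room temperature, then NADPH regeneration solution added and incubated 1 h at 37C. Detection reagent stopped reaction; luminescence read after 20 min as RLU.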
# [6] = molecular target: Cytochrome P450 3A4 (Homo sapiens) (UniProt P08684); experiment: Cytochrome P450 family 3 subfamily A member 4 (CYP3A4) small molecule antagonists: luciferase qHTS assay (AID 1645841; active = well fitted curve in the direction sought with a large enough effect in the repeat runs; an effect the other way counts as inactive or inconclusive; also: nearly all actives have a fitted effect of over 45% in size)
# Summary of the method: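 P450-Glo CYP3A4 enzyme with proluciferin substrate was preincubated with DMSO-dissolved compounds for 10 min at room temperature. NADPH regeneration solution started a 1 h reaction. Detection reagent stopped it, and luminescence was read after 20 min.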
# [7] = A High-Content qHTS Against Drug Library for the Identification of Small Molecules that Inhibit DYT1 Early Onset Primary Dystonia-Associated Cell Pathology (AID 1645839; calls by dose curve; also: series mostly up to about 46 µM)
# Summary of the method: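 Induced EGFP-delE TorsinA cells are imaged after 48 h of compound treatment. Punctate fusion-protein distribution gives the %pathology value, while nuclei counts flag toxicity. Wild-type EGFP-hTOR1A cells define the normal pattern.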
# Sequence of Cytochrome P450 2C9 (Homo sapiens) (P11712 whole entry, looked up): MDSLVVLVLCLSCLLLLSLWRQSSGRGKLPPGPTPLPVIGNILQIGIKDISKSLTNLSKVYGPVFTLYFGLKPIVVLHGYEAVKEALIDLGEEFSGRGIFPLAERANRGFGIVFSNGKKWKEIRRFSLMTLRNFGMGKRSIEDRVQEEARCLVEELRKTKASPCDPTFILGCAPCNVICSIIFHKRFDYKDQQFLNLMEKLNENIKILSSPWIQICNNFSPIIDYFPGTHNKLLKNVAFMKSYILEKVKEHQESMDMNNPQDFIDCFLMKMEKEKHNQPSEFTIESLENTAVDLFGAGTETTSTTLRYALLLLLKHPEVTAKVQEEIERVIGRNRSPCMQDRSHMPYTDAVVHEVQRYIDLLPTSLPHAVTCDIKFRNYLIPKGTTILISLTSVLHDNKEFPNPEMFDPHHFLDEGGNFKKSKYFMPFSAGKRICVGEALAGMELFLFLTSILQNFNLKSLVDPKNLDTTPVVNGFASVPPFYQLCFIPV
# Sequence of Cytochrome P450 2D6 (Homo sapiens) (P10635 whole entry, looked up): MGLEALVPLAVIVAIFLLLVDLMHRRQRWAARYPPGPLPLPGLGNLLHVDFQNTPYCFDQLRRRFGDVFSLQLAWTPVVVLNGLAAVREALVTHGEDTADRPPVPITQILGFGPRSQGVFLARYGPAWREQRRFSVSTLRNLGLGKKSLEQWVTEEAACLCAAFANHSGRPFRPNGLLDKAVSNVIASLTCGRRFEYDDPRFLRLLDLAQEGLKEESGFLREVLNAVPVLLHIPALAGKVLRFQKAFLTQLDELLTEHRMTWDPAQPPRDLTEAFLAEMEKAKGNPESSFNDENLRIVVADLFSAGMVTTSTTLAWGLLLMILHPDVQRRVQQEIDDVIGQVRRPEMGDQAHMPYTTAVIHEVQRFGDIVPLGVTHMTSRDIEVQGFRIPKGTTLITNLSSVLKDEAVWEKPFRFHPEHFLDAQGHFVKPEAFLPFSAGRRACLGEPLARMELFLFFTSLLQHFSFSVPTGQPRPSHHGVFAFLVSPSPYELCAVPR
# Sequence of Papain (Carica papaya) (P00784 whole entry, looked up, the tested form may be a part): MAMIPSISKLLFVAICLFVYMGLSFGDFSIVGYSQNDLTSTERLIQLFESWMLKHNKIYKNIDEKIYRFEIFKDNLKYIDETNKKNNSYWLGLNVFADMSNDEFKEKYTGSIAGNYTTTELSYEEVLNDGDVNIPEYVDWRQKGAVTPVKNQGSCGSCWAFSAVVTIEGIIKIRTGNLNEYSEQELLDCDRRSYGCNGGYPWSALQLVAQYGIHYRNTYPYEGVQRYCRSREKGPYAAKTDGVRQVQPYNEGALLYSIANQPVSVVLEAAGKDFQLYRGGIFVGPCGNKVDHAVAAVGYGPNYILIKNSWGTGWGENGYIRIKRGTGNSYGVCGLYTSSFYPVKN
# Sequence of Cytochrome P450 3A4 (Homo sapiens) (P08684 whole entry, looked up): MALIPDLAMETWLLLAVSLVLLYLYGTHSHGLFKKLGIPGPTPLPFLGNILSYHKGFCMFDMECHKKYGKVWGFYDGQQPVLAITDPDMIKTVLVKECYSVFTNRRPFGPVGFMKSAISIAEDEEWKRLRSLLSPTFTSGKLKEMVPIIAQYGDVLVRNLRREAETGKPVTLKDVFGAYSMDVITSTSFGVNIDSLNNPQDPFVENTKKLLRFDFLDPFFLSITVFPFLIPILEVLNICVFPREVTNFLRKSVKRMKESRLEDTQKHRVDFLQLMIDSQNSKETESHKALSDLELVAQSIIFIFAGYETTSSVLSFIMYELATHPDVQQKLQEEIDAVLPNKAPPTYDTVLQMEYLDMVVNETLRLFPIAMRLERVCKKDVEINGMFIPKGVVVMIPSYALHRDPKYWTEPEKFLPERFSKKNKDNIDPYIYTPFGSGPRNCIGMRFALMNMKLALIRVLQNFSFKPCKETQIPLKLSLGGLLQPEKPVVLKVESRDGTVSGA
smiles,measurement,setting,value
CC[C@H](C)C(=O)O[C@H]1CCC=C2C=C[C@H](C)[C@H](CC[C@@H]3C[C@@H](O)CC(=O)O3)[C@H]21,Potency,[1],2 µM (active)
same,Potency,Papain (Carica papaya),inactive
same,Potency,[2],14.8 µM (active)
same,Potency,[3],14.8 µM (active)
CC/C(=C(/CC)c1ccc(O)cc1)c1ccc(O)cc1,Potency,[1],inactive
same,Potency,[2],inactive
same,Potency,[3],10.6 µM (active) and inactive
C=C1C(=C/C=C2\CCC[C@]3(C)[C@@H]([C@H](C)/C=C/[C@@H](O)C4CC4)CC[C@@H]23)C[C@@H](O)C[C@@H]1O,Potency,[1],inactive
same,Potency,[4],24.5 µM (active)
same,Potency,[2],15 µM (active)
same,Potency,[3],16.8 µM (active)
CCCCCCCCCCCCCCCC[N+](C)(C)CC,Potency,[1],inactive
same,Potency,[4],0.174 µM (active)
same,Potency,[2],0.335 µM (active)
same,Potency,[3],0.299 µM (active)
COc1ccc(CCN2CCC(Nc3nc4ccccc4n3Cc3ccc(F)cc3)CC2)cc1,Potency,[1],inactive
same,Potency,[4],6.17 µM (active)
same,Potency,[5],inactive
same,Potency,[2],7.5 µM (active)
same,Potency,[3],5.31 µM (active)
CCCC1O[C@@H]2C[C@H]3[C@@H]4CCC5=CC(=O)C=C[C@]5(C)[C@H]4[C@@H](O)C[C@]3(C)[C@]2(C(=O)CO)O1 (stereo partly specified),Potency,[1],inactive
same,Potency,[5],15.1 µM (active)
same,Potency,Papain (Carica papaya),inactive
COc1cccc2c1C(=O)c1c(O)c3c(c(O)c1C2=O)C[C@@](O)(C(=O)CO)C[C@@H]3O[C@H]1C[C@H](N)[C@H](O)[C@H](C)O1,Potency,[1],inactive
same,Potency,[5],inactive
same,Potency,[2],188 nM (active) and 33.2 nM (active)
same,Potency,[3],150 nM (active) and 26.3 nM (active)
COC(=O)[C@H]1[C@H]2C[C@H]3c4[nH]c5ccccc5c4CCN3C[C@H]2CC[C@@H]1O,Potency,[1],inactive
same,Potency,Papain (Carica papaya),inactive
O=C(O)c1cc2cc(Cc3cccnc3)ccc2o1,Potency,[1],inactive
same,Potency,Papain (Carica papaya),inactive
COc1cc(NS(C)(=O)=O)ccc1Nc1c2ccccc2nc2ccccc12,Potency,[1],inactive
same,Potency,Papain (Carica papaya),22.4 µM (active)
same,Potency,[2],0.417 µM (active)
same,Potency,[3],0.332 µM (active)
CC(=O)O[C@H]1C[C@@H]2CC[C@@H]3[C@H](CC[C@@]4(C)[C@H]3C[C@H]([N+]3(C)CCCCC3)[C@@H]4OC(C)=O)[C@@]2(C)C[C@@H]1[N+]1(C)CCCCC1,Potency,[1],inactive
same,Potency,Papain (Carica papaya),inactive
N[C@@H](Cc1cnc[nH]1)C(=O)O,Potency,[1],inactive
same,Potency,Papain (Carica papaya),inactive
O=C(OCCOCCO)c1ccccc1Nc1cccc(C(F)(F)F)c1,Potency,[1],inactive
same,Potency,[4],27.5 µM (active)
same,Potency,[5],17.4 µM (active)
same,Potency,[3],16.8 µM (active)
O=C(CCCN1CCC(O)(c2ccc(Br)cc2)CC1)c1ccc(F)cc1,Potency,[1],inactive
same,Potency,[4],2.75 µM (active)
same,Potency,[5],inactive
same,Potency,[3],18.8 µM (active)
O=C(OCC(O)CO)c1ccccc1Nc1ccnc2cc(Cl)ccc12 (stereo unspecified),Potency,[1],inactive
same,Potency,[4],8.71 µM (active)
same,Potency,[5],5.49 µM (active)
same,Potency,[2],16.8 µM (active)
same,Potency,[3],23.7 µM (active)
C#C[C@]1(OC(C)=O)CC[C@H]2[C@@H]3CCC4=C[C@@H](OC(C)=O)CC[C@@H]4[C@H]3CC[C@@]21C,Potency,[1],inactive
same,Potency,[4],inactive
same,Potency,[5],13.6 µM (active)
same,Potency,[3],18.8 µM (active)
Cc1ccccc1C(=O)Nc1ccc(C(=O)N2CCCC(N(C)C)c3ccccc32)cc1 (stereo unspecified),Potency,[1],inactive
same,Potency,[4],inactive
same,Potency,[5],inactive
same,Potency,[2],5.78 µM (active)
same,Potency,[3],inactive and 5.15 µM (active)
Nc1cc(Cl)c(NC2=NCCN2)c(Cl)c1,Potency,[1],inactive
same,Potency,Papain (Carica papaya),inactive
CCC(NC(C)C)C(O)c1ccc(O)c(O)c1 (stereo unspecified),Potency,[1],inactive
same,Potency,[5],15.1 µM (active)
same,Potency,Papain (Carica papaya),inactive
CC(C)COC(=O)OCN1C(=O)CN(CCN2CC(=O)N(COC(=O)OCC(C)C)C(=O)C2)CC1=O,Potency,[1],inactive
same,Potency,Papain (Carica papaya),inactive
CCCCCCCCCCCCCCCC[N+](C)(C)CCN(Cc1ccc(OC)cc1)c1ncccn1,Potency,[1],inactive
same,Potency,[4],5.49 µM (active)
same,Potency,[5],24.5 µM (active)
same,Potency,[2],0.668 µM (active)
same,Potency,[3],0.75 µM (active)
COc1cc2c(cc1O)CC[C@@H]1[C@@H]2CC[C@]2(C)[C@@H](O)CC[C@@H]12,Potency,[1],inactive
same,Potency,Papain (Carica papaya),inactive
same,Potency,[2],0.742 µM (active)
same,Potency,[3],0.59 µM (active)
CCCCCCCCCCCCCCCCOP(=O)([O-])OCC[N+](C)(C)C,Potency,[1],inactive
same,Potency,[5],inactive
same,Potency,[2],10.6 µM (active)
same,Potency,[3],11.9 µM (active)
C#C[C@]1(O)CC[C@H]2[C@@H]3CCC4=CC(=O)CC[C@@H]4[C@H]3CC[C@@]21C,Potency,[1],inactive
CN(C)CCCOc1nn(Cc2ccccc2)c2ccccc12,Potency,[1],inactive
CNC(=O)CN(CCN(CCN(CC(=O)[O-])CC(=O)NC)CC(=O)[O-])CC(=O)[O-].O.[Gd+3],outcome,[6],inactive
NC(=O)c1cc[n+](CC2=C(C(=O)[O-])N3C(=O)[C@@H](NC(=O)Cc4cccs4)[C@H]3SC2)cc1,Potency,[7],inactive
same,Potency,[4],inactive
same,Potency,[5],inactive
same,Potency,[2],inactive
same,Potency,[3],inactive
CNCC[C@@H](Oc1ccccc1C)c1ccccc1,Potency,[5],inactive
COc1cccc(CCc2ccccc2OCC(CN(C)C)OC(=O)CCC(=O)O)c1 (stereo unspecified),Potency,[4],0.195 µM (active)
same,Potency,[5],inactive
CCOC(=O)OC(C)OC1=C(C(=O)Nc2ccccn2)N(C)S(=O)(=O)c2ccccc21 (stereo unspecified),Potency,[7],inactive
same,Potency,[4],inactive
same,Potency,[2],inactive
same,Potency,[3],inactive
